From PubChem BioAssay (EPA / NIEHS) come the findings set out here.

Where “and” joins values, the source holds several entries; their conditions need not be identical. Identical values can stand only once. Records with an inconclusive call do not appear. More than one record can exist for a structure, and the calls need not agree. Calls of active or inactive are those of the source. How the source made its calls, unless noted: active means hit-call score of the fitted dose curve at least 0.9, where 1 is the maximum; inactive means score below 0.9.

Read-out in assay [1]: solute carrier (SLCO1B1), SLCO1B1 (gene 10599)
As to the kind of experiment: LTEA_HepaRG_SLCO1B1: Life Technologies and Expression Analysis (LTEA) Assay for solute carrier (SLCO1B1) using HepaRG (AID 2283530). The settings on record: mRNA level, 48 h; actives raise or lower the signal. The essentials: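 Differentiated human HepaRG cells, plated 48 h, switched to serum-free induction medium and exposed in duplicate for 48 h to 8 half-log concentrations (top 100 uM) in 0.5% DMSO. SLCO1B1 mRNA by TaqMan qRT-PCR, normalized to ACTB/GAPDH/POLR2A.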

Read-out in assay [2]: sulfotransferase 2A1 (SULT2A1), SULT2A1 (gene 6822)
As to the kind of experiment: LTEA_HepaRG_SULT2A1: Life Technologies and Expression Analysis (LTEA) Assay for sulfotransferase 2A1 (SULT2A1) using HepaRG (AID 2283531). The settings on record: mRNA level, 48 h; actives raise or lower the signal. The essentials:
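Differentiated human HepaRG cells in serum-free induction medium were exposed for 48 h to eight half-log concentrations (top 100 uM, 0.5% DMSO). SULT2A1 mRNA was measured by qRT-PCR, normalized to ACTB, GAPDH and POLR2A, and fitted bidirectionally against DMSO.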

Read-out in assay [3]: Transforming Growth Factor (TGFA), TGFA (gene 7039)
As to the kind of experiment: LTEA_HepaRG_TGFA: Life Technologies and Expression Analysis (LTEA) Assay for Transforming Growth Factor (TGFA) using HepaRG (AID 2283532). The settings on record: mRNA level, 48 h; actives raise or lower the signal. The essentials: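 qRT-PCR read-out of TGFA transcript, normalized to three housekeeping genes, fitted bidirectionally against 0.5% DMSO baseline. Human HepaRG cultures received chemicals for 48 h at eight half-log concentrations, top 100 uM.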

Read-out in assay [4]: Transforming Growth Factor (TGFB1), TGFB1 (gene 7040)
As to the kind of experiment: LTEA_HepaRG_TGFB1: Life Technologies and Expression Analysis (LTEA) Assay for Transforming Growth Factor (TGFB1) Transporter using HepaRG (AID 2283533). The settings on record: mRNA level, 48 h; actives raise or lower the signal. The essentials: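 Differentiated human HepaRG cells in serum-free induction medium were exposed in duplicate for 48 h to eight concentrations (top 100 uM, half-log steps, 0.5% DMSO). TGFB1 mRNA was quantified by qRT-PCR, normalized to ACTB, GAPDH, POLR2A, and fitted bidirectionally against DMSO.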

Read-out in assay [5]: TIMP1, TIMP1 (gene 7076)
As to the kind of experiment: LTEA_HepaRG_TIMP1: Life Technologies and Expression Analysis (LTEA) Assay for TIMP1 using HepaRG (AID 2283534). The settings on record: mRNA level, 48 h; actives raise or lower the signal. The essentials:
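Differentiated human HepaRG cells in serum-free induction medium were exposed 48 h to chemicals (8 half-log concentrations, top 100 uM, 0.5% DMSO). TIMP1 mRNA was quantified by TaqMan qRT-PCR, normalized to ACTB/GAPDH/POLR2A; bidirectional fit versus DMSO.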

Read-out in assay [6]: Tumor necrosis factor receptor 1 (TNFRSF1A), TNFRSF1A (gene 7132)
As to the kind of experiment: LTEA_HepaRG_TNFRSF1A: Life Technologies and Expression Analysis (LTEA) Assay for Tumor necrosis factor receptor 1 (TNFRSF1A) using HepaRG (AID 2283535). The settings on record: mRNA level, 48 h; actives raise or lower the signal. Summed up: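 Differentiated human HepaRG cells were exposed in duplicate for 48 h in serum-free induction medium to eight concentrations (top 100 uM, half-log steps, 0.5% DMSO). TNFRSF1A mRNA was quantified by qRT-PCR, normalized to ACTB, GAPDH and POLR2A, then fitted bidirectionally against DMSO.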

Read-out in assay [7]: UDP glucuronosyltransferase (UGT1A1), UGT1A1 (gene 54658)
As to the kind of experiment: LTEA_HepaRG_UGT1A1: Life Technologies and Expression Analysis (LTEA) Assay for UDP glucuronosyltransferase (UGT1A1) using HepaRG (AID 2283538). The settings on record: mRNA level, 48 h; actives raise or lower the signal. Summed up: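 mRNA induction or loss of UGT1A1, by TaqMan qRT-PCR, in duplicate HepaRG wells after 48 h exposure to half-log dilutions topping at 100 uM; DMSO (0.5%) served as baseline.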

Read-out in assay [8]: UDP glucuronosyltransferase (UGT1A6), UGT1A6 (gene 54578)
As to the kind of experiment: LTEA_HepaRG_UGT1A6: Life Technologies and Expression Analysis (LTEA) Assay for UDP glucuronosyltransferase (UGT1A6) using HepaRG (AID 2283539). The settings on record: mRNA level, 48 h; actives raise or lower the signal. Summed up: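 Human HepaRG cells were dosed for 48 h in serum-free induction medium with 0.5% DMSO vehicle, eight-point half-log series from 100 uM, in duplicate. UGT1A6 mRNA was measured by qRT-PCR, normalized to ACTB, GAPDH, POLR2A, and fitted bidirectionally against DMSO.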

Read-out in assay [9]: X-box binding protein 1 (XBP1), XBP1 (gene 7494)
As to the kind of experiment: LTEA_HepaRG_XBP1: Life Technologies and Expression Analysis (LTEA) Assay for X-box binding protein 1 (XBP1) using HepaRG (AID 2283540). The settings on record: mRNA level, 48 h; actives raise or lower the signal. The essentials:
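Differentiated human HepaRG cells in serum-free induction medium were exposed in duplicate for 48 h to eight half-log concentrations up to 100 uM in 0.5% DMSO. XBP1 mRNA was quantified by qRT-PCR, normalised to ACTB, GAPDH and POLR2A, with bidirectional fitting against DMSO.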

Assay [10] can be described thus: LTEA_HepaRG_LDH_cytotoxicity: Cytotoxicity Assessment in the Life Technologies and Expression Analysis (LTEA) Assay (AID 2283563; active means hit-call score of the fitted dose curve at least 0.9, where 1 is the maximum;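 on AC50: LDH activity released into spent culture medium as a marker of cell death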). Summed up: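 Differentiated human HepaRG cells, plated 48 h beforehand, were switched to serum-free induction medium and exposed for 48 h to eight half-log concentrations (top 100 uM) in 0.5% DMSO. LDH was measured in spent medium; activity was fitted relative to DMSO vehicle.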

Assay [11] is described as follows: ATG_XTT_Cytotoxicity: Cytotoxicity Assessment in the Attagene TRANS-FACTORIAL HepG2 Assay (AID 2283584; active means hit-call score of the fitted dose curve at least 0.9, where 1 is the maximum). The essentials: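 HepG2 human liver cells, transiently transfected with multiple GAL4-UAS reporter units, were dosed and read at 24 h by XTT as cell number. Loss of signal was fitted relative to DMSO negative control baseline.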
Read-out in assay [12]: Cellular tumor antigen p53 (Homo sapiens) (UniProt P04637)
As to the kind of experiment: LTEA_HepaRG_TP53: Life Technologies and Expression Analysis (LTEA) Assay for Tumor Protein P53 (TP53) using HepaRG (AID 2283537). The settings on record: mRNA level, 48 h; actives raise or lower the signal. Summed up:
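Gain or loss of TP53 mRNA signal is scored relative to 0.5% DMSO after 48 h chemical treatment of HepaRG liver cells, tested in duplicate at eight half-log concentrations up to 100 uM.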

Assay [13] in a line: TOX21_p53_BLA_p2_viability: Viability Assessment in the Tox21 HCT-116 p53 Agonism Beta-lactamase Assay, Phase 2 (AID 2283591; active means hit-call score of the fitted dose curve at least 0.9, where 1 is the maximum;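 further: compound exposure lasted 16 h at 37 °C; actives lower the ATP signal meaning cytotoxicity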). The essentials: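 HCT116 p53-bla cells, 4000/well, dosed after 5 h plating (217-fold dilution of DMSO stocks) and incubated 16 h at 37C. Viability taken as cellular ATP by CellTiter-Glo luminescence after 30 min RT; signal loss marks cytotoxicity.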

Assay [14] can be described thus: TOX21_p53_BLA_p3_viability: Viability Assessment in the Tox21 HCT-116 p53 Agonism Beta-lactamase Assay, Phase 3 (AID 2283593; active means hit-call score of the fitted dose curve at least 0.9, where 1 is the maximum;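 further: cells exposed to compound for 16 h before reading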). Summed up: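 HCT116 cells, 4000/well, dosed 5 h after plating by pin transfer (217-fold dilution from DMSO stock) and incubated 16 h at 37C, 5% CO2. Viability read as ATP luminescence with CellTiter-Glo after 30 min at room temperature.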

In assay [15] the target is Cellular tumor antigen p53 (Homo sapiens) (UniProt P04637). As to the kind of experiment: TOX21_p53_BLA_p3_ratio: Tox21 HCT-116 p53 Agonism Beta-lactamase Assay, Ratio, Phase 3 (AID 2283596; active means hit-call score of the fitted dose curve at least 0.9, where 1 is the maximum). Summed up: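 Cells were seeded at 4000/well, rested 5 h at 37C, then dosed with DMSO compound solutions (217-fold dilution) for 16 h. CCF4-AM substrate was loaded for 2 h at room temperature, and the 460/530 nm emission ratio was fitted for gain of signal versus DMSO.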
Chain of Cellular tumor antigen p53 (Homo sapiens) (P04637 whole entry, looked up): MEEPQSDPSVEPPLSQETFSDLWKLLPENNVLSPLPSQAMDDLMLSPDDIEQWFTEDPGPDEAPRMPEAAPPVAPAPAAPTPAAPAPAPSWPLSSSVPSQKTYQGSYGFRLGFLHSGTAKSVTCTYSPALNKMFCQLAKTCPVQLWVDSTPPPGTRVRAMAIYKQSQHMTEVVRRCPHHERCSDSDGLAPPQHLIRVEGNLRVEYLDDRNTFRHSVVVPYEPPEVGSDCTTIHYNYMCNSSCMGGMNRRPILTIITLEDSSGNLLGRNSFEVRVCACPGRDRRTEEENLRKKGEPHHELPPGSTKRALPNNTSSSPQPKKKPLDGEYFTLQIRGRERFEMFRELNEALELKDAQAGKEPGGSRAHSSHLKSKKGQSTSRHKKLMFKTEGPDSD

Assay [16] is described as follows: TOX21_p53_BLA_p4_viability: Viability Assessment in the Tox21 HCT-116 p53 Agonism Beta-lactamase Assay, Phase 4 (AID 2283597; active means hit-call score of the fitted dose curve at least 0.9, where 1 is the maximum;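 further: hits lower the luminescence signal meaning cytotoxicity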). Summed up:
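Cytotoxicity was inferred from loss of CellTiter-Glo luminescence. HCT116 cells had been dosed with compounds after 5 h plating, incubated 16 h at 37C and 5% CO2, and exposed to the CCF4-AM substrate for 2 h.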

Assay [17] addresses Cellular tumor antigen p53 (Homo sapiens) (UniProt P04637). As to the kind of experiment: TOX21_p53_BLA_p5_ratio: Tox21 HCT-116 p53 Agonism Beta-lactamase Assay, Ratio, Phase 5 (AID 2283599; active means hit-call score of the fitted dose curve at least 0.9, where 1 is the maximum). Summed up: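 HCT-116 p53-bla cells (4000/well) plated 5 h, dosed with compound (217-fold DMSO dilution) for 16 h at 37 C; CCF4-AM substrate 2 h at room temperature. Activity is the 460/530 nm emission ratio (405 nm excitation), fitted in gain-of-signal direction versus DMSO.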

Assay [18] can be described thus: TOX21_p53_BLA_p5_viability: Viability Assessment in the Tox21 HCT-116 p53 Agonism Beta-lactamase Assay, Phase 5 (AID 2283600; active means hit-call score of the fitted dose curve at least 0.9, where 1 is the maximum). The essentials: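 Luciferase-coupled ATP quantitation of cells treated for 16 h (37C, 5% CO2) with test chemicals delivered in DMSO via a 217-fold dilution; 4000 cells/well; reagent incubated 30 min at room temperature before luminescence reading.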

Consider `CC(=O)[C@@]1(O)CC[C@H]2[C@@H]3CCC4=CC(=O)CC[C@]4(C)[C@H]3CC[C@@]21C`, for which the result in assay [1], in assay [2], in [3], in [4], in assay [5] and in assay [6] was inactive. Also, the compound was classed as inactive in [7], in assay [8], in assay [9], in [10] and in assay [11].
A word on the AC50: it is the concentration at which the activity in the assay is half-maximal. On to `CCCCCCCCCCCCCCOS(=O)(=O)O`, for which the result in assay [1], in assay [2], in [3], in assay [4], in assay [5] and in [6] was inactive. Moreover, the outcome in assay [12], in [7], in assay [8], in assay [10], in [11] and in assay [14] was inactive. The result in [15] was inactive. The half-maximal activity concentration (AC50) is 74.2 µM (active) in assay [13], 73.1 µM (active) in assay [16], 80.7 µM (active) in assay [17] and 68.3 µM (active) in [18].
On to `Oc1ccccc1O`, for which the compound was classed as inactive in assay [1], in assay [2], in assay [3], in assay [4], in [5] and in assay [6]. Besides, the outcome in assay [12], in assay [7], in assay [8], in [10], in assay [13] and in assay [14] was inactive. Further, the result in assay [15], in assay [17] and in [18] was inactive. Further, the concentration at half-maximal activity (AC50) in [14] was 74.5 µM (active); in [16] it was 70.9 µM (active) and 46.5 µM (active).
Turning to `N[C@@H](Cc1c[nH]c2ccccc12)C(=O)O`, the call in [1], in [2], in assay [3], in assay [4], in assay [5] and in assay [6] was inactive. The compound was classed as inactive in assay [7], in assay [8], in assay [9], in assay [10] and in [11].
Take `Cc1c(C)c2c(c(C)c1O)CCC(C)(COc1ccc(CC3SC(=O)NC3=O)cc1)O2` (stereo not drawn): the AC50 in assay [1] was 24.7 µM (active); in assay [2], 93.4 µM (active); in assay [4] it was 12 µM (active); in [5] it was 50 µM (active); in [10], 76.3 µM (active); in [13], 74.4 µM (active) and 37.1 µM (active). Further, the half-maximal activity concentration (AC50) in assay [14] was 73.8 µM (active); in [15] it was 28.1 µM (active) and 26 µM (active); in assay [16] it was 66.4 µM (active) and 34.8 µM (active); in [17], 56.1 µM (active) and 34.1 µM (active); in assay [18] it was 87 µM (active). Also, the result in assay [3], in assay [6], in [12], in assay [7], in assay [8] and in assay [18] was inactive.
